# In the supplement of paper PMC7156485:
# Values without a mark were called inactive.
# System: TDF
# Experiment: H1.0 immunofluorescence intensity relative to DMSO (% of DMSO); higher = stronger H1.0 induction, active = 120 or more
# Settings: concentration: 10 µM; 24 h
# In short: (§1)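 H1.0 nuclear intensity or cell number is expressed as percent of the plate control, with the median of replicates taken. HCC1569 and TDF cells were treated with compounds at 10 µM for 24 h at 37 °C, in triplicate, then fixed and immunostained for H1.0 with DAPI as a nuclear stain. HCC1569 values were smoothed to correct for positional effects.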
# 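Note: TDF is a line of transformed human dermal fibroblasts of mesenchymal origin.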
row,Compound,H1.0 immunofluorescence intensity
1,CN(C)CCC(c1ccc(Cl)cc1)c1ccccn1 (configuration not stated) [Chlorpheniramine],96.2
2,COc1cc(O)c2c(=O)c(O)c(-c3ccc(O)c(O)c3)oc2c1 [Rhamnetine],93
3,CS(=O)(=O)c1ccc(C(O)C(COC(=O)CN)NC(=O)C(Cl)Cl)cc1 (configuration not stated) [Thiamphenicol glycinate],98.4
4,FC(F)(F)c1ccc(CNc2ccc(Cc3c[nH]c4ncccc34)cn2)cc1,108
5,C1CNCCN1.COc1cc(C(O)CO)ccc1O.COc1cc(C(O)CO)ccc1O (configuration not stated) [MHPG piperazine],106
6,"CCCCCC=CCC=CCC=CCC=CCCCCCC(=O)O [7(Z), 10(Z), 13(Z), 16(Z)-Ocosatetraenoic Acid]",89.2
7,COc1cc(-c2ccc(=O)[nH]n2)ccc1OC(F)F [Zardaverine],91.5
8,CC(C)Cc1ccc(C(C)C(=O)NO)cc1 (configuration not stated) [Ibuproxam],87.3
9,NCCCS(=O)(=O)[O-].[Na+] [3-Amino-1-propanesulfonic acid sodium],93.2
10,CC(=O)Nc1nnc(S(N)(=O)=O)s1 [Acetazolamide],86.9
11,CCCCCCCCCCCCCCCCOCC(CO)OC(C)=O (configuration not stated) [1-Hexadecyl-2-O-acetyl-glycerol],98.3
12,Cl.NCCNC(=O)c1ccc(Cl)cc1 [Ro 16-6491 hydrochloride],94.8
13,CC[C@@]1(O)C(=O)OCc2c1cc1n(c2=O)Cc2cc3c(CN(C)C)c(O)ccc3nc2-1,129 (active)
14,NC1CONC1=O [L-Cycloserine],94.5
15,NCCCC(O)(P(=O)([O-])O)P(=O)(O)O [Alendronate],94.3
16,CCCCCCCCCCCCCCC(F)C(=O)O (configuration not stated) [2-Fluoropalmitic acid],99.7

# System: HCC1569
# Experiment: H1.0 immunofluorescence intensity relative to DMSO (% of DMSO); higher = stronger H1.0 induction, active = 140 or more
# Settings: concentration: 10 µM; 24 h
# In short: as §1
row,Compound,H1.0 immunofluorescence intensity
1,CCS(=O)(=O)CCn1c([N+](=O)[O-])cnc1C [Tinidazole],105
2,CCCC1OC2CC3C4CCC5=CC(=O)C=CC5(C)C4C(O)CC3(C)C2(C(=O)CO)O1 (configuration not stated) [Budesonide],96.4
3,NC(=O)c1cccc(-c2cc(Nc3ccc(OC(F)(F)F)cc3)ncn2)c1 [Bcr-abl Inhibitor],124
4,CCOC(=O)c1c(C)[nH]c(C=C2C(=O)Nc3ccccc32)c1C [VEGF Receptor 2 Kinase Inhibitor I],103
5,"O=c1ccc2ccc(O)c(O)c2o1 [7,8-dihydroxy-2H-chromen-2-one]",91
6,CN1CCN(C2=Nc3ccccc3Oc3ccc(Cl)cc32)CC1.O=C(O)CCC(=O)O [Loxapine succinate],110
7,CC(C)NCC(O)COc1ccc(CC(N)=O)cc1 (stereo not drawn) [R(+)-Atenolol],95.4
8,CN(C)CCC(c1ccc(Br)cc1)c1ccccn1.O=C(O)C=CC(=O)O (racemic),94.6
9,N=C(N)c1ccc(OCCCCCOc2ccc(C(=N)N)cc2)cc1 [Pentamidine],113
10,O=C(O)CCCC=CCC1C(O)CC(O)C1C=CC(O)COc1cccc(Cl)c1.[Na] (configuration not stated),92.6
11,"O=C(OC12CC3CC(CC(C3)C1)C2)c1ccc(NCc2cc(O)ccc2O)cc1 [1-adamantyl 4-[(2,5-dihydroxybenzyl)amino]benzoate]",109
12,CON=C(C(=O)NC1C(=O)N2C(C(=O)[O-])=C(CSc3nc(=O)c([O-])nn3C)CSC12)c1csc(N)n1.[Na+].[Na+] (configuration not stated) [Ceftriaxone sodium],94
13,CC(=O)OC12COC1CC(O)C1(C)C(=O)C(O)C3=C(C)C(OC(=O)C(O)C(NC(=O)OC(C)(C)C)c4ccccc4)CC(O)(C(OC(=O)c4ccccc4)C21)C3(C)C (configuration not stated) [Docetaxil],144 (active)
14,CCCCCCCCCCCCCCCCCCCCC(=O)O [Heneicosanoic acid],103
15,CCCCCCCCCC(=O)O [Decanoic acid],103
16,Cc1cnc(Nc2ccc(OCCN3CCCC3)cc2)nc1Nc1cccc(S(=O)(=O)NC(C)(C)C)c1,189 (active)
